Experimental data taken from PubChem BioAssay (EPA / NIEHS).
Calls of active or inactive are those of the source. The calls were made as follows: active = hit-call score of the fitted dose curve at least 0.9, where 1 is the maximum; inactive = score below 0.9.

Columns and labels:
[1] = read-out: urokinase plasminogen activator (uPA), PLAU (gene 5328); experiment: BSK_KF3CT_uPA: BioMAP Diversity Plus: KF3CT Assay for urokinase plasminogen activator (uPA) Biomarker Activity (AID 2283075); conditions: primary human keratinocytes with fibroblasts; actives raise or lower the signal
How it was run: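 Human keratinocyte plus foreskin fibroblast primary co-culture exposed to chemical for 24 h. uPA levels were quantified by ELISA, and activity was fitted bidirectionally against a DMSO negative-control baseline.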

[2] = read-out: CD40, CD40 (gene 958); experiment: BSK_LPS_CD40: BioMAP Diversity Plus: LPS Assay for CD40 Biomarker Activity (AID 2283076); conditions: primary human HUVEC with PBMC; actives raise or lower the signal
How it was run: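 In the LPS system of human endothelial cells with peripheral blood mononuclear cells, CD40 levels were read by ELISA 24 h post-treatment. Signal changes in either direction were fitted against the DMSO baseline, with parallel SRB protein staining.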

[3] = read-out: E-selectin (Homo sapiens) (UniProt P16581); experiment: BSK_LPS_Eselectin: BioMAP Diversity Plus: LPS Assay for Eselectin Biomarker Activity (AID 2283077); conditions: primary human HUVEC with PBMC; actives raise or lower the signal
How it was run: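 E-selectin ELISA on LPS-stimulated endothelial cell/PBMC co-cultures, read 24 h post-treatment; gains and losses fitted against DMSO. Parallel SRB staining (0.1% SRB after 10% TCA fixation, 560 nm) flags overt cytotoxicity.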

[4] = read-out: Interleukin-8 (IL8), CXCL8 (gene 3576); experiment: BSK_LPS_IL8: BioMAP Diversity Plus: LPS Assay for Interleukin-8 (IL8) Biomarker Activity (AID 2283078); conditions: primary human HUVEC with PBMC; actives raise or lower the signal
How it was run: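 ELISA read-out of IL-8 after 24 h chemical treatment of LPS-activated endothelial/PBMC human primary co-cultures. Changes either up or down relative to DMSO; overt cytotoxicity checked by sulforhodamine B staining in parallel wells.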

[5] = BSK_LPS_SRB: Viability Assessment in the BioMAP Diversity Plus: LPS Assay (AID 2283079); conditions: primary human HUVEC with PBMC;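 also: total protein by sulforhodamine B absorbance as a cytotoxicity measure; measured one day after compound addition; fitted in both directions against DMSO so loss or gain of signal counts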
How it was run: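 SRB viability endpoint: cells fixed with 10% TCA, stained with 0.1% SRB, read at 560 nm, 24 h post-dose. HUVEC/PBMC co-culture; signal change in either direction scored relative to DMSO.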

[6] = read-out: Interleukin-1 alpha (IL1a), IL1A (gene 3552); experiment: BSK_LPS_IL1a: BioMAP Diversity Plus: LPS Assay for Interleukin-1 alpha (IL1a) Biomarker Activity (AID 2283080); conditions: primary human HUVEC with PBMC; actives raise or lower the signal
How it was run: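 Readout is IL-1a level by ELISA, 24 h post-dose, fitted as gain or loss relative to DMSO. System: LPS-activated human primary co-culture of vascular endothelium and peripheral blood mononuclear cells, with parallel SRB total-protein cytotoxicity.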

[7] = read-out: Monocyte Chemoattractant Protein-1 (MCP1), CCL2 (gene 6347); experiment: BSK_LPS_MCP1: BioMAP Diversity Plus: LPS Assay for Monocyte Chemoattractant Protein-1 (MCP1) Biomarker Activity (AID 2283081); conditions: primary human HUVEC with PBMC; actives raise or lower the signal
How it was run: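 Secreted MCP-1 read by ELISA at 24 h post-dosing in an LPS-activated co-culture of endothelial cells with peripheral blood mononuclear cells. Fits run in both directions, DMSO as baseline; parallel SRB staining tracks overt cytotoxicity.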

[8] = BSK_LPS_PGE2: BioMAP Diversity Plus: LPS Assay for Prostaglandin E2 (PGE2) Biomarker Activity (AID 2283082); conditions: primary human HUVEC with PBMC; actives raise or lower the signal;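 as to AC50: secreted prostaglandin E2 measured by ELISA in LPS-stimulated co-culture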
How it was run: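 Endpoint derived from bidirectional curve fitting versus DMSO of ELISA-measured PGE2 in LPS-stimulated human primary vascular co-culture (HUVEC with PBMC) harvested at 24 h.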

[9] = read-out: Macrophage colony-stimulating factor (MCSF), CSF1 (gene 1435); experiment: BSK_LPS_MCSF: BioMAP Diversity Plus: LPS Assay for Macrophage colony-stimulating factor (MCSF) Biomarker Activity (AID 2283083); conditions: primary human HUVEC with PBMC; actives raise or lower the signal
How it was run: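 Bidirectional fitting against DMSO was applied to M-CSF levels read by ELISA at 24 h post-dose. The system pairs human umbilical vein endothelium with peripheral blood mononuclear cells; parallel SRB staining tracked cytotoxicity.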

[10] = read-out: Tissue Factor, F3 (gene 2152); experiment: BSK_LPS_TissueFactor: BioMAP Diversity Plus: LPS Assay for Tissue Factor Biomarker Activity (AID 2283084); conditions: primary human HUVEC with PBMC; actives raise or lower the signal
How it was run: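 Compound was added to an endothelial cell/PBMC co-culture, and after 24 h tissue factor (CD142) was read by ELISA. Gain or loss of signal was fitted against a DMSO baseline, and parallel SRB staining (560 nm) tracked overt cytotoxicity.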

[11] = read-out: Tumor necrosis factor (Homo sapiens) (UniProt P01375); experiment: BSK_LPS_TNFa: BioMAP Diversity Plus: LPS Assay for Tumour Necrosis Factor alpha (TNFa) Biomarker Activity (AID 2283085); conditions: primary human HUVEC with PBMC; actives raise or lower the signal
How it was run: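 Primary human vascular co-culture of HUVEC and PBMC; TNFa ELISA 24 h after treatment, analysed as increase or decrease relative to DMSO control.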

[12] = read-out: Vascular cell adhesion molecule 1 (VCAM1), VCAM1 (gene 7412); experiment: BSK_LPS_VCAM1: BioMAP Diversity Plus: LPS Assay for Vascular cell adhesion molecule 1 (VCAM1) Biomarker Activity (AID 2283086); conditions: primary human HUVEC with PBMC; actives raise or lower the signal
How it was run: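 Primary human vascular co-culture (umbilical vein endothelium plus PBMC) stimulated with LPS received chemical; 24 h later VCAM-1 was read by ELISA. Overt cytotoxicity was assessed by sulforhodamine B staining of parallel cultures at the same time point.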

[13] = read-out: CD38, CD38 (gene 952); experiment: BSK_SAg_CD38: BioMAP Diversity Plus: SAg Assay for CD38 Biomarker Activity (AID 2283087); conditions: primary human HUVEC with PBMC; actives raise or lower the signal
How it was run: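 Fluorescence ELISA of cell-surface CD38 served as the read-out, with either increase or decrease fitted against DMSO controls. Cells were a human umbilical vein endothelium plus PBMC co-culture under SEB/TSST-1 stimulation, measured 24 h after dosing.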

[14] = read-out: CD40, CD40 (gene 958); experiment: BSK_SAg_CD40: BioMAP Diversity Plus: SAg Assay for CD40 Biomarker Activity (AID 2283088); conditions: primary human HUVEC with PBMC; actives raise or lower the signal
How it was run: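 CD40 is measured by fluorescence ELISA in an endothelial/PBMC primary human co-culture at 24 h post-dose. Fitting is bidirectional, DMSO baseline. Parallel SRB staining (560 nm) flags cytotoxicity.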

[15] = read-out: CD69, CD69 (gene 969); experiment: BSK_SAg_CD69: BioMAP Diversity Plus: SAg Assay for CD69 Biomarker Activity (AID 2283089); conditions: primary human HUVEC with PBMC; actives raise or lower the signal;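 as to AC50: cell surface CD69 protein quantified by ELISA with fluorescence detection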
How it was run: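 Endothelial/PBMC co-culture; chemical added; 24 h incubation; CD69 ELISA with fluorescence detection; bidirectional fit vs DMSO.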

[16] = read-out: Monocyte Chemoattractant Protein-1 (MCP1), CCL2 (gene 6347); experiment: BSK_SAg_MCP1: BioMAP Diversity Plus: SAg Assay for Monocyte Chemoattractant Protein-1 (MCP1) Biomarker Activity (AID 2283090); conditions: primary human HUVEC with PBMC; actives raise or lower the signal
How it was run: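 MCP-1 levels in the endothelial–PBMC SAg co-culture were quantified by ELISA at 24 h post-dosing; both increases and decreases versus DMSO scored. Cytotoxicity monitored by SRB total protein in parallel cultures.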

[17] = read-out: E-selectin (Homo sapiens) (UniProt P16581); experiment: BSK_SAg_Eselectin: BioMAP Diversity Plus: SAg Assay for Eselectin Biomarker Activity (AID 2283091); conditions: primary human HUVEC with PBMC; actives raise or lower the signal
How it was run: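 Cell-surface E-selectin is read by ELISA at 24 h in the SAg co-culture of HUVEC and PBMC. Curves are fitted in both directions relative to DMSO. Parallel SRB total-protein staining tracks overt toxicity.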

[18] = read-out: Monokine induced gamma interferon (MIG), CXCL9 (gene 4283); experiment: BSK_SAg_MIG: BioMAP Diversity Plus: SAg Assay for Monokine induced gamma interferon (MIG) Biomarker Activity (AID 2283092); conditions: primary human HUVEC with PBMC; actives raise or lower the signal
How it was run: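 Measures CXCL9 protein by ELISA in a human vascular primary-cell co-culture (umbilical vein endothelium with PBMC) 24 h after chemical addition. Activity is scored up or down from the DMSO control.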

[19] = BSK_SAg_PBMCCytotoxicity: PBMC Cytotoxicity Assessment in the BioMAP Diversity Plus: SAg Assay (AID 2283093); conditions: primary human HUVEC with PBMC;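 also: PBMC viability measured as Alamar Blue reduction fluorescence at 546/580 nm; fitted both ways against DMSO so a hit may be loss or gain of signal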;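 as to AC50: PBMC superantigen activated with SEB plus TSST-1 one hour after compound addition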
How it was run: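 Human umbilical vein endothelial cells co-cultured with PBMC; PBMC (75,000/well) pre-treated with compound 1 h, then activated with SEB and TSST-1 (20 ng/mL final each) for 90 h. Alamar Blue added 6 h, fluorescence 546/580 nm; bidirectional fit versus DMSO.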

[20] = read-out: Interleukin-8 (IL8), CXCL8 (gene 3576); experiment: BSK_SAg_IL8: BioMAP Diversity Plus: SAg Assay for Interleukin-8 (IL8) Biomarker Activity (AID 2283094); conditions: primary human HUVEC with PBMC; actives raise or lower the signal
How it was run: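 In this co-culture of human umbilical vein endothelium with peripheral blood mononuclear cells, IL-8 is assayed by ELISA at 24 h. DMSO serves as baseline for bidirectional curve fitting.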

Measured: AC50

E-selectin (Homo sapiens), sequence (P16581 whole entry, looked up): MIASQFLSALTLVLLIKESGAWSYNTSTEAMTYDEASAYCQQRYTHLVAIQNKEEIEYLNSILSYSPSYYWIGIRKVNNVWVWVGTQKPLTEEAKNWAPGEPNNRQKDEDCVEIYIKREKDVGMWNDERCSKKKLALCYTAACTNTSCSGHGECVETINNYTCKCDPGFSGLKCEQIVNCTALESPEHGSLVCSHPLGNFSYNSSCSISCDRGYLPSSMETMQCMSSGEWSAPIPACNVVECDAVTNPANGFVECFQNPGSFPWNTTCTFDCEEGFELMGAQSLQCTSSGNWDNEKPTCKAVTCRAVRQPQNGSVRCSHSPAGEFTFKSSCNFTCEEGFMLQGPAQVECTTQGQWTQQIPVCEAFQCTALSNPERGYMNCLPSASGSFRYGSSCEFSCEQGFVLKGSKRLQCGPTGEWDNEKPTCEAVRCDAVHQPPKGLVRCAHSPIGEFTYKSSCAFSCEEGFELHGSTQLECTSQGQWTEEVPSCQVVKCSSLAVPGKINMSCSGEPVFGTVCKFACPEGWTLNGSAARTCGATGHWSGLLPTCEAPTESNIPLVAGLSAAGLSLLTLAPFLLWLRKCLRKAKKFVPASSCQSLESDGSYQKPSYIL
Tumor necrosis factor (Homo sapiens), sequence (P01375 whole entry, looked up): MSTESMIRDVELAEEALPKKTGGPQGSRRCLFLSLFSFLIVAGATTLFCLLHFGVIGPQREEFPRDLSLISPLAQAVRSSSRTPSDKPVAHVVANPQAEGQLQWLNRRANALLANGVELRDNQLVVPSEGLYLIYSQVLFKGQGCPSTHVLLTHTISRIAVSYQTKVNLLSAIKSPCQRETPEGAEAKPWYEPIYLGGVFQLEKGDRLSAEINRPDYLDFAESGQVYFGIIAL

CCOP(=S)(OCC)OP(=S)(OCC)OCC
inactive: [1] | [2] | [3] | [4] | [5] | [6] | [7] | [8] | [9] | [10] | [11] | [14] | [16] | [18]
active: [12] 20 µM | [13] 31.8 µM | [15] 30.1 µM | [17] 35.4 µM | [19] 25.3 µM | [20] 36 µM

O=C(N[C@H]1CN2CCC1CC2)c1ccc2c(c1)OCCO2
active: [8] 2.86 µM
inactive: [1] | [2] | [3] | [4] | [5] | [6] | [7] | [9] | [10] | [11] | [12] | [13] | [14] | [15] | [16] | [17] | [18] | [19] | [20]

C[C@]12CC[C@@H](O)C[C@@H]1CC[C@@H]1[C@@H]2CC[C@]2(C)C(=O)CC[C@@H]12
inactive: [1] | [2] | [3] | [4] | [5] | [6] | [7] | [8] | [9] | [10] | [11] | [12] | [13] | [14] | [15] | [16] | [17] | [18] | [19] | [20]

Nc1ccc(N)cc1
active: [10] 5.53 µM
inactive: [1] | [2] | [3] | [4] | [5] | [6] | [7] | [8] | [9] | [11] | [12] | [13] | [14] | [15] | [16] | [17] | [18] | [19] | [20]
